From the supplement of paper PMC12532568
Structures can show the parent of a compound that is named as a salt.

Assays:
[1] = test system: Danio rerio larvae Tg(actc1b:ZsGreen-LC3), 3 dpf; experiment: LC3 puncta relative area vs vehicle, with NH4Cl (autophagic flux) (log2 fold change); higher = more autophagy; conditions: 10 µM; treatment time 16 h; NH4Cl: + 100 mM, 4 h
Protocol: (§1)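 Transgenic Tg(actc1b:ZsGreen-map1lc3) zebrafish larvae (2 dpf) were treated for 16 h with Tocris library compounds at 10 µM (n = 12 larvae per compound). Skeletal-muscle LC3 puncta area relative to body area was measured by high-content confocal imaging before and after 4 h of 100 mM NH4Cl (autophagic flux), normalised to vehicle (DMSO), and reported as log2 fold change.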

[2] = test system: Danio rerio larvae Tg(actc1b:ZsGreen-LC3), 3 dpf; experiment: LC3 puncta relative area vs vehicle, without NH4Cl (log2 fold change); higher = more autophagosomes; conditions: 10 µM; treatment time 16 h; NH4Cl: none
Protocol: as §1

Compound | LC3 puncta (log2) [1] | LC3 puncta (log2) [2]
CC(C)NCC(O)c1ccc2ccccc2c1 (configuration not stated) [Pronethalol hydrochloride] | 0.862 | 
CC(=O)NCC(=O)N[C@H](CCC(=O)O)C(=O)O [N-Acetylglycyl-D-glutamic acid] |  | -0.0216
